# The whole screen tested about 1,500 compounds, of which about 430 (29%) were called active. How the calls were made is not given here. The list is a sample of the results. Measured potencies and affinities stand elsewhere.
# Test: glucose-independent GLuc insulin release activation – cell-based, INS-1E, Gaussia luciferase, luminescence, cherry-pick, counter-screen for glucose-dependent insulin secretion activators, dose response (AID 977606)
# Details: INS-1E Gaussia luciferase insulin secretion, no glucose, 100% = twice neutral-control luminescence; series mostly up to 35 µM
row,Structure (SMILES),outcome
1,CSc1ccc(C(=O)C2CCCN(C(=O)c3ccc4c(c3)no[n+]4[O-])C2)cc1 (stereo unspecified),inactive
2,CN(C(=O)[C@H]1O[C@@H](n2cnc(C(N)=O)n2)[C@H](O)[C@@H]1O)c1ccccc1,inactive
3,CC(=O)Nc1c(C(=O)C2CC2)oc2ccccc12,inactive
4,Cc1ccc(-c2cnc3cccnn23)cc1F,inactive
5,CCN(c1ccccc1)S(=O)(=O)c1ccc(OC)c(OC)c1,inactive
6,O=S(=O)(c1ccc(=S)[nH]c1)N1CCCCCC1,inactive
7,CCC(=O)Nc1cc(C(C)(C)C)ccc1C(C)=O,inactive
8,COc1ccc(C(=O)Nc2nnc(-c3cccs3)s2)cc1,inactive
9,Cc1ccccc1C(=O)NC1CCSC1=O (stereo unspecified),inactive
10,Cc1cc2nc(-c3ccccc3O)[nH]c2cc1C,inactive
11,c1csc(CNc2nc(Oc3ccncc3)c3sccc3n2)c1,inactive
12,O=C(Cn1cc(C(F)(F)F)ccc1=O)NCC1CCCO1 (stereo unspecified),inactive
13,Cc1ccccc1Nc1c(-c2ccncc2)nc2ccc(Cl)cn12,inactive
14,O=C(O)c1c(NC(=O)N2CCOCC2)sc2c1CCCC2,inactive
15,O=c1c(C(c2ccccc2)c2c(O)sc3ccccc3c2=O)c(O)sc2ccccc12,inactive
16,Cn1c(=O)c2c(nc3n2CCCN3CCc2ccccc2)n(C)c1=O,inactive
17,O=C1CSC(c2ccccc2)N1c1ccc(F)cc1F (stereo unspecified),inactive
18,COc1ccc(N2CC(C(=O)N3CCc4ccccc43)CC2=O)cc1 (stereo unspecified),inactive
19,COc1ccc(-c2[nH]c3ccccc3c2SCCN)cc1,inactive
20,CCc1nc2c(OCCC3CCCCC3)cccn2c1N(C)C(=O)c1ccco1,inactive
21,O=C(O)CC(CC(=O)Nc1ccc(C(=O)O)cc1)c1ccccc1 (stereo unspecified),inactive
22,O=C(COC(=O)c1cccnc1Cl)Nc1cc(S(=O)(=O)N2CCCCCC2)ccc1Cl,inactive
23,CC1CCN(C(=O)c2cccc(S(=O)(=O)N3CCN(c4ccccc4)CC3)c2)CC1,inactive
24,CC(=O)NN1C(=O)c2ccccc2NC1c1ccccc1O (stereo unspecified),inactive

row,Structure (SMILES),outcome
1,CN1CCN(c2ccc(CNC(=O)C3(C)Cc4c(-c5ccccc5)ccnc4O3)cc2)CC1 (stereo unspecified),inactive
2,O=C(NC1CCCCC1)c1cccnc1Sc1ccccc1,inactive
3,COc1ccc(C(=O)Nc2nnc(-c3ccco3)s2)cc1,inactive
4,COc1ccc(-c2nc(-c3cccnc3)no2)cc1OC,inactive
5,CCn1nc(C)c(NC(=O)c2cnn3c(C(F)F)cc(-c4ccccc4)nc23)c1C,inactive
6,CCCc1cc(NCC2CCCO2)n2c(nc3ccccc32)c1C#N (stereo unspecified),inactive
7,COc1ccc(CCN(C)C(=O)Cn2c(=O)oc3ccccc32)cc1OC,inactive
8,CCc1nnc(NC(=O)C(c2ccccc2)c2ccccc2)s1,inactive
9,CCc1nc2c(OCc3ccccc3C)cccn2c1N(C)C(=O)c1ccco1,inactive
10,O=S(=O)(Nc1ncnc2sc3c(c12)CCC3)c1cc(F)ccc1F,inactive
11,CCN(CC)C(=O)n1c(Cc2ccccc2)nc2ccccc21,inactive
12,Cc1ccc(S(=O)(=O)/N=C(/Nc2cccc(O)c2)c2ccccc2)cc1,inactive
13,COc1cccc(CNC(=O)c2cccnc2Sc2ccccc2)c1,inactive
14,CCOc1ncccc1C(=O)NCc1cccc(OC)c1,inactive
15,Cc1c(-c2cccc(Cl)c2)nc2ccccc2c1C(=O)NC1CC1,inactive
16,COc1ccc(CN(C)C(=O)Cn2cc(C)c(=O)[nH]c2=O)cc1OC,inactive
17,COc1ccc(-c2cc(NC=O)c3ncc(-c4ccc(OC)c(OC)c4)n3c2)cc1,inactive
18,CC(=O)Nc1cc(-c2ccc(N3CCN(C)CC3)cc2)cn2c(-c3cccc(C(=O)N(C)C)c3)cnc12,inactive
19,O=C(Nc1ccc(S(=O)(=O)N2CCOCC2)cc1)c1ccc(=O)[nH]c1,inactive
20,O=C(NCc1ccc(Cl)cc1)c1cc(=O)[nH]c2ccc(S(=O)(=O)N3CCOCC3)cc12,inactive
21,COc1ccc2[nH]c3c(NCCCN4CCCC4=O)ncnc3c2c1,inactive
22,O=c1c(Cc2ccc(Cl)cc2Cl)c(O)ccn1CC(F)(F)F,inactive
23,CCNc1nc(NCC)nc(Nn2cnnc2)n1,inactive
24,CS(=O)(=O)N1CCCCC1c1cc(C(=O)Nc2cccc3c2CCCC3)no1 (stereo unspecified),inactive

row,Structure (SMILES),outcome
1,CCOC(=O)c1nc(SC)n(C)c1C(=O)OCC,inactive
2,COc1ccc2c(c1)C(C)(Cc1ccc(C(=O)c3ccccc3)cc1)C(=O)N2 (stereo unspecified),inactive
3,Cc1ccc(/C=N/n2c(-c3cccnc3)n[nH]c2=S)s1,inactive
4,O=C(O)c1ccc(/C=N/n2c(C3CCCCC3)n[nH]c2=S)cc1,inactive
5,C[C@H]1[C@@H](c2ccccc2)Oc2c(Cl)cccc2S(=O)(=O)N1C,inactive
6,O=C(COc1ccccc1)N(Cc1cccc(F)c1)C1CCS(=O)(=O)C1 (stereo unspecified),inactive
7,Cc1cccc(NCc2ccccc2)c1,inactive
8,Cc1ccc(NCc2cccc(B(O)O)c2)cc1,inactive
9,Cc1cc(C)cc(Cn2c3ccc(NC(=S)NCc4ccccc4F)cc3c(=O)n2C)c1,inactive
10,O=C(c1ccc2c(c1)OCO2)N1CCc2ccccc2C1,inactive
11,CC(=O)NC1C(=O)N(CCN2CCOCC2)c2ccc(Br)cc21 (stereo unspecified),inactive
12,O=C(CCN1CCOCC1)c1ccc(N2CCCCC2)cc1,inactive
13,CC(C)Oc1ccc(C(=O)CCN2CCOCC2)cc1,inactive
14,CCCn1c2ccccc2c2cn[nH]c(=O)c21,inactive
15,CC1CCC(NCCNC(=O)c2ccco2)CC1 (stereo unspecified),inactive
16,Cc1ccc(S(=O)(=O)Nc2nc(C)cc(NN)n2)cc1,inactive
17,FC(F)(F)c1cc(-c2ccccc2)nc(-n2cc(Cl)cn2)n1,inactive
18,Cn1c(=O)c2[nH]c(SCc3ccccn3)nc2n(C)c1=S,inactive
19,O=C(NCCN1CCN(C(=O)c2ccccc2Cl)CC1)C(=O)NCc1ccccc1,inactive
20,CC(=O)Nc1nc(NCc2ccccc2Cl)n(-c2ccccc2)n1,inactive
21,CC(C)Nc1nc(Nc2ccc(C(N)=O)cc2)c2sccc2n1,inactive
22,CCSc1nnc2ccc(-c3cccs3)nn12,inactive
23,O=C(CCS(=O)(=O)c1ccc(Cl)cc1)Nc1ccc(N2CCOCC2)cc1,inactive
24,COc1ccc(/C=C/c2nc(C#N)c(NCCN(C)C)o2)cc1OC,inactive

row,Structure (SMILES),outcome
1,CCOC(=O)C1(C)CCCCN1C(=O)c1cccc(Cl)c1 (stereo unspecified),inactive
2,CCCCNC(=O)C1(C)CCN1C(=O)c1cc2ccccc2s1 (stereo unspecified),inactive
3,CCc1nc(N)nc2c1C(=O)CC(C)(C)C2,inactive
4,COc1ccc(CCN2C(=O)CC(Cc3ccccc3)C2=O)cc1OC (stereo unspecified),inactive
5,CNc1ccc(-c2ccccc2OC)cn1,inactive
6,CCOC(=O)c1c(S(=O)(=O)NCCc2ccc(OC)c(OC)c2)c(C)n(C)c1C,inactive
7,COc1ccc(-c2nc3cccc(C)n3c2NCc2ccco2)cc1OC,inactive
8,COc1ccc(CCNC(=O)CCn2c(=O)c3ccccc3n(CC(=O)NCC3CCCO3)c2=O)cc1OC (stereo unspecified),inactive
9,COc1ccc(-c2noc(CCC(=O)Nc3cccnc3)n2)cc1OC,inactive
10,Cc1cc(NS(=O)(=O)c2ccc(NC(=O)C(C)Oc3ccccc3Cl)cc2)no1 (stereo unspecified),inactive
11,CC1(C)CC(=O)C(C=NC2CC(C)(C)NC(C)(C)C2)=C(O)C1,inactive
12,COCCNc1nc(NC(C)C)nc2ccsc12,inactive
13,CCn1nnnc1NCc1ccc(OCc2c(F)cccc2Cl)c(OC)c1,inactive
14,COCCN1Cc2cccc(C(=O)NCc3ccccc3OC)c2C1=O,inactive
15,COc1cc2ccc(C(C)=O)cc2cc1OC,inactive
16,COc1ccc2ccc(=O)oc2c1CC=C(C)C,inactive
17,Cc1ccc(NC(=O)CN(C(=O)N2CCN(C)CC2)S(=O)(=O)c2ccc(C)cc2)cc1,inactive
18,FC(F)(F)c1cc(CCN2CCNC[C@@H]2Cc2ccccc2)cc(C(F)(F)F)c1,inactive
19,NC(=O)C1CCN(C(=O)CCNS(=O)(=O)c2ccccc2F)CC1,inactive
20,COc1ccccc1C(OC(=O)c1cccs1)C(=O)NCC1CCCO1 (stereo unspecified),inactive
21,CC(=O)Nc1cccc(-n2c(=O)n(Cc3ccccc3)c(=O)c3[nH]cnc32)c1,inactive
22,O=C(c1cccs1)N(Cc1cccc(F)c1)C1CCS(=O)(=O)C1 (stereo unspecified),inactive
23,C/C(=N/Oc1nc(C)cc(C)n1)c1ccc(F)cc1,inactive
24,C=CCn1c(O)c(N=NC(=O)CNC(=O)c2ccco2)c2ccccc21,inactive

row,Structure (SMILES),outcome
1,CC(C)COC(=O)N1C[C@H](O)C[C@H]1C(=O)Nc1ccc(Cl)cc1,inactive
2,Cn1cc(C(=O)NCC(=O)Nc2ccccc2Br)cn1,inactive
3,COc1ccc(CNC(=O)c2cnn3c(C(F)F)cc(C)nc23)cc1,inactive
4,COc1ccccc1-c1cnc2c(Nc3cccc(OC(F)(F)C(F)F)c3)nccn12,inactive
5,O=C1CC(NS(=O)(=O)c2cccs2)CN1c1cccc(F)c1 (stereo unspecified),inactive
6,CC1(C)Cc2c(cnn2-c2ccccc2)C(NC(=O)CCN2CCCC2=O)C1 (stereo unspecified),inactive
7,COc1ccc(C2CC(c3ccc(OC)c(OC)c3)=NN2C(=O)c2ccccc2)cc1 (stereo unspecified),inactive
8,COc1ccc(-c2cc(C(F)(F)F)n3nc(C(=O)O)cc3n2)cc1OC,inactive
9,Cc1ccccc1Cc1c(C)nc2c(C(=O)NCc3ccco3)cnn2c1C,inactive
10,Cn1nnnc1Sc1ncnc2scc(-c3ccc(F)cc3)c12,inactive
11,CCOc1nc(CC(C)C)c2c(c1C#N)CC(C)(C)OC2,inactive
12,CCOc1nc(Nc2ccccc2F)nc(OCC)n1,inactive
13,CCOc1ncccc1C(=O)Nc1ccccc1F,inactive
14,COc1ccc(NC(=O)C2(c3ccc(NC(=O)c4ccc(OC)cc4)cc3)CCCC2)cc1,inactive
15,COc1ccc(C(=O)Nc2ccccc2C(=O)Nc2ccncc2)cc1,inactive
16,Cc1cccc(C(=O)NC(=S)NNC(=O)COc2c(C)cccc2C)c1,inactive
17,CC(=O)c1cccc(NC(=O)CCC(=O)Oc2ccc(C)cc2)c1,inactive
18,CCOc1ncccc1C(=O)Nc1cccc(S(=O)(=O)NC2=NCCC2)c1,inactive
19,CCCCn1c(N2CCCC2)nc2c1c(=O)[nH]c(=O)n2C,inactive
20,C/C(Cl)=C\Cn1c(N2CCCC2)nc2c1c(=O)[nH]c(=O)n2C,inactive

# Source: PubChem BioAssay AID977606 (Broad Institute, 2014)
